# Laboratory results reported in PubChem BioAssay AID1259400 (National Center for Advancing Translational Sciences (NCATS), 2018).
# Several values for one entry are separate records, joined by “and”; a condition that tells them apart may be missing. Equal entries are not always repeated. Screen size: about 350,000 compounds; about 2,100 (0.6%) were called active. Another 1% or so got no clear call; they are omitted.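 The calls were made as follows: active = activity change of -60% or lower, but not beyond a set lower limit; inconclusive = change between -60% and -40%, or beyond the set limit; inactive = change above -40%.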 The full list was thinned out, with actives kept by preference. Some compounds were tested as several samples or in several runs, with calls that do not always agree.
# Biological target: Relaxin receptor 1 (Homo sapiens) (UniProt Q9HBX9)
# Test: qHTS Assay for Antagonists of the Relaxin Receptor RXFP1
# Details: HEK293-RXFP1, relaxin-stimulated cAMP HTRF, 30 min; at 57.5 µM; stronger effect = lower value
# % is scaled to controls: 0 for no effect and ±100 for the full control effect.
# Relaxin receptor 1 (Homo sapiens), sequence (Q9HBX9 whole entry, looked up): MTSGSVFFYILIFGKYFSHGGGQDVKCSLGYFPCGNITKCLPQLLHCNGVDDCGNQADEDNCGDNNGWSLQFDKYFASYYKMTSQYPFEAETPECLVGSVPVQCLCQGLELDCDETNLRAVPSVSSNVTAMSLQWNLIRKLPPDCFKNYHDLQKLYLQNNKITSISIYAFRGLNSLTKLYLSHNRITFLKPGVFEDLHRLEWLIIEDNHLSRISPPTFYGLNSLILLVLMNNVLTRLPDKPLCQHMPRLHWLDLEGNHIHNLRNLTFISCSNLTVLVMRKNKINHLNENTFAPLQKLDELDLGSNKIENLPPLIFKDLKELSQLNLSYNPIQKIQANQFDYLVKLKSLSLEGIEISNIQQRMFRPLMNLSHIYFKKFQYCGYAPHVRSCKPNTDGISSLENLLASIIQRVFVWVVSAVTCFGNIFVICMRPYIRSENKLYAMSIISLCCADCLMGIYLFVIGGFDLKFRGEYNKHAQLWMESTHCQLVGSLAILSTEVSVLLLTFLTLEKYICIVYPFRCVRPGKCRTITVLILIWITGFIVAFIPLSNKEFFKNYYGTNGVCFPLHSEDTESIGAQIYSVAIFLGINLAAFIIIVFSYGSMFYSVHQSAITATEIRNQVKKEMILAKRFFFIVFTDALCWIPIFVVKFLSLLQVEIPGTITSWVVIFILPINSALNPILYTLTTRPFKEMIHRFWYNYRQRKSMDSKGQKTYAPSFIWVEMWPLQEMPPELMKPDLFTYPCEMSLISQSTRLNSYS
row,SMILES,"activity change, negative = inhibition"
1,CC(C)(CCl)C(=O)Nc1ccc(Sc2ccc(F)cc2)cc1,-28.2% (inactive)
2,COc1ccc(OCC(O)CNCCNc2nccc(C(F)(F)F)n2)cc1 (configuration not stated),6.63% (inactive)
3,Clc1ccc(CSc2nncn3c2cc2occc23)cc1,-27.8% (inactive)
4,Cc1ccc(-c2cnc(NCc3ccc(C(C)C)cc3)n2C)cc1,-10.2% (inactive)
5,O=C(OCC(O)CO)c1ccccc1Nc1ccnc2c(C(F)(F)F)cccc12 (configuration not stated),-23.3% (inactive)
6,CCN(C(=O)CSc1nnc(C)n2c1cc1occc12)c1ccccc1,-12.2% (inactive)
7,Cc1cccc(-n2ncc(C(=O)N3CCC(C)CC3)c2C2CCN(C(=O)OC(C)(C)C)CC2)c1,1.6% (inactive)
8,Cc1nnc(N/N=C/c2ccccn2)[nH]c1=O,5.71% (inactive)
9,CCc1ccc(NC(=O)C2CCCN2S(=O)(=O)c2ccc3nc(-c4ccccc4)[nH]c3c2)cc1 (configuration not stated),-3.72% (inactive)
10,CCN(CCCNC(=O)CSc1cc(=O)n(C)c2cc(Cl)ccc12)c1cccc(C)c1,14% (inactive)
11,O=[N+]([O-])c1c(NCCO)cc(Sc2nc3ccccc3s2)c2nonc12,-71% (active)
12,CC(=O)c1c(C)[nH]c(=S)c(C#N)c1-c1ccc(F)cc1,7.17% (inactive)
13,O=C(CCS(=O)(=O)c1cc(Br)cc2c1N(C(=O)C1CC1)CC2)Nc1ccc(Br)cc1F,2.95% (inactive)
14,Cc1cc(-c2n[nH]c(=S)n2/N=C/C(Br)=C/c2ccccc2)n[nH]1,-5.02% (inactive)
15,NNc1nc2c(Cl)cccc2s1,-80.1% (active)
16,Cc1nn(-c2ccccc2)c(Cl)c1/C=N/NC(=O)c1nn(C)cc1[N+](=O)[O-],-8.41% (inactive)
17,Cc1[nH]c2ccccc2c1C(=O)COC(=O)c1c(-c2ccccc2)noc1C,-27.9% (inactive)
18,COC(=O)c1nn(-c2cccc(Cl)c2)ccc1=O,-8.77% (inactive)
19,CCOC(=O)c1ccc(NC(=O)c2nc(SCc3ccc(F)cc3)ncc2Cl)cc1,3.57% (inactive)
20,CCOc1ccc(CNC(=O)C2CCCN(S(=O)(=O)N(CC)c3ccc(OCC)cc3)C2)cc1 (configuration not stated),-7.3% (inactive)
21,COc1ccc(-c2nc(CCNC(=O)c3ccc(Br)o3)cs2)cc1,-32.7% (inactive) and -89.7% (active)
22,COc1ccccc1N1CCN(S(=O)(=O)CCNC(=O)COc2ccc(F)cc2)CC1,8.32% (inactive)

row,SMILES,"activity change, negative = inhibition"
1,Cc1cccc(NC(c2cccc(F)c2)c2ccc3ccc(C)nc3c2O)n1 (configuration not stated),-1.75% (inactive)
2,CC(C)S(=O)(=O)c1oc(-c2ccc(F)cc2)nc1S(=O)(=O)c1ccc(F)cc1,-89.7% (active)
3,Cc1cc(O)c(C(c2ccccc2)N2CCN(c3ccccc3F)CC2)c(=O)n1Cc1ccco1 (configuration not stated),-24.2% (inactive)
4,C#CCOc1ccc(/C=C2/C(=O)ON=C2C)cc1OCC,-2.39% (inactive)
5,COc1ccc(N2CCN(C(=O)CSCc3nc(-c4ccccc4Cl)oc3C)CC2)cc1,-64.6% (active)
6,O=C(NCCN1CCOCC1)c1ccc2c(c1)N(Cc1cccc(Cl)c1)C(=O)c1ccccc1S2(=O)=O,2.8% (inactive)
7,N/C(=N\OC(=O)c1ccc([N+](=O)[O-])cc1)c1ccccn1,8.07% (inactive)
8,O=C(N/N=C/c1ccco1)c1csc2c1CCCC2,-11.1% (inactive)
9,CN1CCN(c2oc(-c3ccc(COc4ccc(Cl)cc4)o3)nc2C#N)CC1,-10.5% (inactive)
10,CCc1nnc(SCc2c(F)cccc2Cl)c2cc3sccc3n12,3.15% (inactive)
11,COc1cccc(C(c2c(O)cc(C)n(Cc3ccco3)c2=O)N2CCN(c3ccccc3)CC2)c1 (configuration not stated),-4.37% (inactive)
12,COc1ccc(OC)c(C(=O)NC2CCCc3c2cnn3-c2cc(C)cc(C)c2)c1 (configuration not stated),2.28% (inactive)
13,O=[N+]([O-])/C=C/c1ccc2c(ccn2Cc2ccccc2)c1,-93.7% (active)
14,COc1cccc(C(=O)NC(=O)Nc2ccc(-c3cc(C(F)(F)F)nn3-c3ccccc3)cc2)c1,-5.11% (inactive)
15,CCc1ccccc1NC(=O)c1sc2nc3c(cc2c1N)CN(Cc1ccccc1)CC3,-0.166% (inactive)
16,Cc1ccc(NC(=O)CSc2nc3ccccc3c3nc(CCn4cncc4C)nn23)cc1F,-6.58% (inactive)
17,CN1CCc2ccccc2C1Cc1ccccc1NC(=O)c1sc2ccccc2c1Cl (configuration not stated),5.13% (inactive)
18,CN1CCN(CCCNC(=O)c2ccc(/C=C3\Oc4ccccc4N(Cc4ccc(Cl)cc4)C3=O)cc2)CC1,6.65% (inactive)
19,O=C1CSc2ccc(C(=O)NCc3ccccn3)cc2N1,5.23% (inactive)
20,Fc1cnc(N2CCOCC2)nc1NCc1ccccc1,11.7% (inactive)
21,CC(=O)OC1=C(C(C)=O)N(Cc2ccccc2)S(=O)(=O)c2ccccc21,-3.88% (inactive)
22,O=C(NNc1nc(N2CCCC2)nc(N2CCCC2)n1)c1ccccc1,-63.3% (active)

row,SMILES,"activity change, negative = inhibition"
1,O=C(CSc1ccc([N+](=O)[O-])cn1)Nc1ccc(N2CCOCC2)c(Cl)c1,-1.58% (inactive)
2,O=C(CSc1nccn1C1CCCC1)Nc1cc(C(F)(F)F)ccc1Cl,-72.3% (active)
3,Cc1ccc(-c2nc3cccc(C)n3c2Nc2ccc3c(c2)OCCO3)cc1,3.27% (inactive)
4,O=C(COC(=O)c1ccccn1)NNC(=O)c1ccc([N+](=O)[O-])cc1,-74.5% (active)
5,O=C(NNC(=O)C1CCC1)c1ccccc1,-1.83% (inactive)
6,Cc1cccc(C)c1NC(=O)c1ccc(N)cc1,14.2% (inactive)
7,O=C(Nc1ccccc1)c1nnsc1S(=O)(=O)c1ccc(Cl)cc1,-68.7% (active)
8,CC(C)(C)CC(C)(C)NCC(O)COCCOc1ccc(Br)cc1 (configuration not stated),-90.2% (active)
9,COC(=O)c1ccc(NCc2cc(O)ccc2O)cc1,-28.1% (inactive)
10,CCOC(=O)c1c(NC(C)=O)c2c3c(sc2n1Cc1c(C)cc(C)cc1C)CCCC3,-73.1% (active)
11,Cc1ccc(NC(=O)CCCn2c(=O)c3cccn3c3ccccc32)cc1Cl,-24.4% (inactive)
12,Cc1ccc(C2C=C(c3ccc(Cl)cc3)Nc3nc(NC(=O)CCC(=O)O)nn32)cc1 (configuration not stated),-0.127% (inactive)
13,COc1ccc(CNC(=O)c2ccc(NC(=O)N3CC4CCCN4c4ccccc43)cc2)cc1 (configuration not stated),-9.24% (inactive)
14,Cc1ccc(-n2nc(C)c(/C=N/NC(=O)c3cccs3)c2Cl)cc1,-17.6% (inactive)
15,NC(=O)COc1ccc(/C=N/NC(=O)C2CCCN2S(=O)(=O)c2ccc(Cl)cc2)cc1 (configuration not stated),-2.72% (inactive)
16,Cc1nn(C)cc1/C=N/NC(=O)c1sc2ccccc2c1Cl,-67.1% (active)
17,CCc1nnc(NC(=O)c2ccco2)s1,0.195% (inactive)
18,COc1cc(OC)c(NC(=O)N2CC3CCCN3c3ccccc32)cc1Cl (configuration not stated),-23.5% (inactive)
19,OCCN(Cc1ccccc1)Cc1ccc(Cl)cc1,-15.6% (inactive)
20,C[C@@H]1CCC[C@H](C)N1CCCC(O)(c1ccccc1)c1ccccn1 (some centres not stated),5.21% (inactive)
21,COc1ccccc1C(=O)NCC(=O)OCC(=O)Nc1nnc(-c2ccccc2)o1,-0.478% (inactive)
22,O=C(CSc1nc2c(c(=O)[nH]1)CN(Cc1ccc(F)cc1)CC2)Nc1ccccc1Cl,-5.69% (inactive)

row,SMILES,"activity change, negative = inhibition"
1,CC(=O)c1ccc(N2CCN(c3nc4c(S(=O)(=O)c5ccccc5)nnn4c4ccc(Cl)cc34)CC2)cc1,-10.3% (inactive)
2,O=C(Nc1ccncc1)c1ccccc1[N+](=O)[O-],11.1% (inactive)
3,Cc1ccc(Cl)cc1NC(=O)C(C)n1nnc2sc(-c3ccccc3)cc2c1=O (configuration not stated),-12.2% (inactive)
4,CCC(=O)Nc1ccc(C)cc1-c1nc2ccccc2n(Cc2ccccc2)c1=O,-2.19% (inactive)
5,C=C(C)COc1ccc(-c2nc(N)ncc2-c2ccccc2OC)c(O)c1,-62% (active)
6,CCOc1ccc(NC(=O)c2c(NCc3cccc(OC)c3OC)sc3c2CCC3)cc1,-17.6% (inactive)
7,Cn1c(SCC(=O)N2CCCc3ccccc32)ncc(C(=O)Nc2ccc(F)cc2)c1=O,-2.51% (inactive)
8,CCCCOc1ccc(Cn2c(=O)oc3ccc(C)cc32)cc1OC,-39.4% (inactive)
9,CCOc1ccc(N(C(=O)c2snc(C(N)=O)c2N)C(C(=O)NCC2CCCO2)c2c[nH]c3ccccc23)cc1 (configuration not stated),-6.04% (inactive)
10,CCOc1ccc(C(NC(=O)c2cc(OC)c(OC)c(OC)c2)c2cc(Cl)c3cccnc3c2O)cc1 (configuration not stated),-12.8% (inactive)
11,O=C(Nc1nnc(S(=O)(=O)N2CCCc3ccccc32)s1)c1cccc(F)c1,-23.2% (inactive)
12,CC(C)c1ccc(NC(=O)Cn2nnc(C(=O)NCCc3ccccc3)c2N)cc1,7.65% (inactive)
13,O=C(CSc1oc(-c2ccc(F)cc2)nc1S(=O)(=O)c1ccc(Br)cc1)NC1CCCCC1,-5.96% (inactive)
14,Cc1ccc(CN2CCC(CNC(=O)c3cnn(-c4ccccc4Cl)c3C3CCN(C(=O)OC(C)(C)C)CC3)CC2)cc1,-35.3% (inactive)
15,CC(C)Cn1c(=O)c2ccccc2n2c(CCC(=O)N3CCN(c4cccc(Cl)c4)CC3)nnc12,-87.5% (active)
16,C#CCOc1ccc(/C=C2/C(=O)NN(c3ccccc3)C2=O)cc1OC,-66.6% (active)
17,CC(C)c1ccc(Nc2nnc(SCC(=O)c3nnc(-c4ccccc4)o3)s2)cc1,-83.3% (active)
18,COCC(C)NS(=O)(=O)c1ccc(N2CCCCS2(=O)=O)cc1 (configuration not stated),-3.31% (inactive)
19,COc1ccc(Cl)cc1N(CC(=O)N/N=C/c1ccc(OCC(N)=O)cc1)S(C)(=O)=O,-77.6% (active)
20,COc1ccc(OC)c(CNC(=O)c2c3c(nc4ccccc24)C(=O)N(C2CCCCC2)C3)c1,-60.9% (active)
21,O=C(CN1CCOCC1)Nc1cccc([N+](=O)[O-])c1,-13.2% (inactive)
